Holding throughout (assay): NCI-60 one-dose screen, 48 h (100 = growth as untreated, 0 = no growth, -100 = all killed)
Settings in all cases: 10 µM unless noted

Assay [1] concerns SK-MEL-2 melanoma.
Assay [2] has as its system EKVX NSCLC.
The subject of assay [3] is SN12C renal.
The subject of assay [4] is UO-31 renal.
The subject of assay [5] is TK-10 renal.
Assay [6] concerns ACHN renal.
The test system of assay [7] is CAKI-1 renal.
Assay [8] deals with A498 renal.
For assay [9], the system named is CCRF-CEM leukemia.
Assay [10] concerns MOLT-4 leukemia.
Assay [11] concerns RPMI-8226 leukemia.
In assay [12] the test system is OVCAR-8 ovarian.
The test system of assay [13] is OVCAR-5 ovarian.
The subject of assay [14] is OVCAR-4 ovarian.
The subject of assay [15] is SK-OV-3 ovarian.
For assay [16], the system named is IGROV1 ovarian.
The test system of assay [17] is OVCAR-3 ovarian.
For assay [18], the system named is HS 578T breast.
The test system of assay [19] is NCI/ADR-RES ovarian.

The structures appear in SMILES notation. The panel holds about 83,000 compounds, 20% with a hit somewhere; the sample as a whole holds those more often.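 Step 1: grow cells in 96-well plates. Step 2: add test compound at a single concentration. Step 3: incubate 48 h. Step 4: record percent growth.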 Unmarked numbers belong to inactive results. Calls of active or inactive are those of the source. The calls were made as follows: active = growth percent below 10; inactive = the rest.

For the molecule `CSc1nc(NCCN2CCOCC2)c(C#N)c(-c2cccc([N+](=O)[O-])c2)n1`, the growth was 109% in assay [1]; 87.3% in assay [2]; 95.7% in assay [3]; 82.5% in assay [4]; 135% in [5]; 93.7% in assay [6]. Also, the growth in assay [7] was 86.4%; in assay [8] it was 55.7%; in [9], 102%; in assay [10] it was 98%; in assay [11] it was 100%; in [12] it was 97.4%. The growth in assay [13] was 96.2%; in assay [14], 87.3%; in assay [15] it was 97.8%; in assay [16], 94.9%; in [17] it was 109%; in assay [18], 97.9%. In addition, the growth in assay [19] was 95.7%.
For `CC1(C)CC[C@]2(C(=O)Nc3ccccn3)CC[C@]3(C)C(=CC[C@@H]4[C@@]5(C)C/C(=C/c6cccnc6)C(=O)C(C)(C)[C@@H]5CC[C@]43C)[C@H]2C1`, the growth is 63.9% in assay [1]; 42.5% in assay [2]; 32.6% in [3]; 37.4% in assay [4]; 68.9% in assay [5]; 26.5% in assay [6]. Moreover, the growth in [7] is 36.3%; in assay [8] it was 39.9%; in assay [9], 20.9%; in [10] it was 13.2%; in assay [11], 13.3%; in assay [12], 29.3%. The growth is 56.4% in [13]; 26.7% in assay [14]; 74% in assay [15]; 52.8% in assay [16]; 35.4% in assay [17]; 42.2% in [19].
In the case of `Cn1c(O)c(N=NC(=O)c2cc(-c3ccccc3)on2)c2ccccc21`, the growth in [1] was 95.3%; in assay [2], 88.5%; in [3], 100%; in assay [4], 88%; in assay [5], 125%; in assay [6], 100%. The growth is 90.4% in assay [7]; 85.8% in assay [8]; 108% in [9]; 105% in [10]; 115% in assay [11]; 104% in assay [12]. Besides, the growth was 102% in assay [13]; 95.7% in [14]; 108% in [15]; 102% in assay [16]; 115% in [17]; 96.2% in assay [18]. The growth in [19] was 94.9%.
For the molecule `c1ccc(-c2c(-c3ccccc3)[n+](Cc3ccc4ccccc4c3)c(-c3ccc(-c4nc5ccccc5s4)cc3)n2Cc2ccc3ccccc3c2)cc1`, the growth in [1] was -88.7% (active); in assay [2], -93.4% (active); in assay [3], -86.7% (active); in [4], -94.1% (active); in [5], -80.9% (active); in assay [6] it was -96.8% (active). Further, the growth was -89.5% (active) in [7]; -97.4% (active) in [8]; -14.8% (active) in [9]; -51.9% (active) in assay [10]; -40.5% (active) in assay [11]; -85.4% (active) in [12]. For the same molecule, the growth in assay [13] was -93% (active); in assay [14] it was -62.9% (active); in assay [15], -97.4% (active); in assay [16] it was -84.8% (active); in [17] it was -89.4% (active); in assay [19], -52.1% (active).
For the molecule `C=CC(=O)Nc1cccc(Nc2nc(SC)nc(-c3cccc([N+](=O)[O-])c3)c2C#N)c1`, the growth in [1] is 46.8%; in assay [2], 53.2%; in assay [3] it was 62.9%; in assay [4] it was 60.8%; in assay [5], 32.1%; in assay [6] it was 55.6%. The growth in [7] is 42.6%; in [8] it was -1.13% (active); in [9], 72.2%; in assay [10], 59.8%; in assay [11] it was 48.2%; in [12], 43.4%. Besides, the growth in assay [13] was 71.8%; in [14], 32.9%; in assay [15], 74.3%; in assay [16], 54.9%; in assay [17], 19.9%; in assay [19] it was 61.8%.
With `COc1cc2nc(N3CCCC3)nc(NCCc3ccccc3)c2cc1OC`, the growth was 103% in [1]; 59.5% in [2]; 75.9% in assay [3]; 69.2% in assay [4]; 98.3% in [5]; 85.7% in [6]. Moreover, the growth was 80.5% in assay [7]; 83.1% in [8]; 0.115% (active) in [9]; -2.23% (active) in [10]; -21.8% (active) in assay [11]; 65.6% in assay [12]. Further, the growth in assay [13] is 39.5%; in assay [14], -2.44% (active); in assay [15], 84.7%; in assay [16], 70.3%; in assay [17], 82.5%; in [18], 98.4%. Also, the growth in [19] was 61.8%.
With `O=C1NC(=S)NC(=O)C1CC(=O)n1c(-c2ccccc2)nc2ccccc21`, the growth in assay [1] is 110%; in assay [2], 82.4%; in [3] it was 95.8%; in [4] it was 73.5%; in assay [5], 143%; in assay [6], 86.6%. Also, the growth was 77.2% in assay [7]; 89% in assay [8]; 110% in [9]; 99.9% in assay [10]; 108% in assay [11]; 95.3% in assay [12]. Besides, the growth in assay [13] was 99.5%; in assay [14] it was 98.1%; in assay [15], 90.4%; in assay [16], 84.2%; in assay [17] it was 103%; in assay [18], 98.9%. In addition, the growth in assay [19] is 104%.
